According to PubChem BioAssay (NCI):
The panel holds about 79,000 compounds, 15% with a hit somewhere; the sample as a whole holds those more often. Cut-off read from the data, not from the text of the source: active = growth inhibition above about 70%; inactive = the rest.

Key:
[1] = NCI Yeast Anticancer Drug Screen. Data for the rad50 strain (AID 155);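 note: 0% = growth of vehicle-only cultures of the same strain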; conditions: S. cerevisiae rad50 strain growth inhibition; at 50.0 µM; active compounds read high
How it was run: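 Inhibition values express reduced yeast growth in compound-treated cultures relative to vehicle-treated controls.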

[2] = NCI Yeast Anticancer Drug Screen. Data for the mec2-1 strain (AID 157); conditions: S. cerevisiae mec2-1 strain, at 50.0 µM, active compounds read high
How it was run: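 Compounds were applied to mec2-1 yeast cells. Their growth was then compared with that of vehicle-treated cultures to give growth inhibition.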

[3] = NCI Yeast Anticancer Drug Screen. Data for the sgs1 mgt1 strain (AID 161);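 note: 0% = growth of cultures given vehicle only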; conditions: S. cerevisiae sgs1 mgt1 strain, at 50.0 µM, active compounds read high
How it was run: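 This yeast growth screen uses a strain with defined DNA-repair lesions; compound-treated growth is compared with vehicle-treated growth.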

[4] = NCI Yeast Anticancer Drug Screen. Data for the cln2 rad14 strain (AID 165);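 note: 0% = growth equal to vehicle treated cultures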; conditions: S. cerevisiae cln2 rad14 strain, at 50.0 µM, active compounds read high
How it was run: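 Strain: cln2 rad14 yeast, altered in cell cycle control and DNA damage repair. Read-out: growth inhibition vs vehicle.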

[5] = NCI Yeast Anticancer Drug Screen. Data for the bub3 strain (AID 167); conditions: S. cerevisiae bub3 mutant strain, at 50.0 µM, active compounds read high
How it was run: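 Steps: expose the mutant yeast strain to compound; grow alongside vehicle-treated cultures; measure growth; express inhibition against the vehicle cultures.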

[6] = NCI Yeast Anticancer Drug Screen. Data for the mlh1 rad18 strain (AID 175); conditions: S. cerevisiae mlh1 rad18 strain growth inhibition; at 50.0 µM; active compounds read high
How it was run: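 A repair-deficient yeast strain is exposed to test compound, and growth is scored relative to vehicle-treated controls.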

Measured: growth inhibition

O=C(O)C1CCCC(C(=O)O)[N-]1.O=C(O)C1CCCC(C(=O)O)[N-]1.[Cr+2] (stereo not given)
inactive: [1] 31% | [2] -3.5% | [3] 15.8% | [4] -14.5% | [5] -2% | [6] 14.3%

COC(=O)C(N)Cc1ccc(OC)c(N(CCCl)CCCl)c1 (stereo not given)
inactive: [1] 17% | [2] -0.6% | [3] -11.2% | [4] 2.8% | [5] 3% | [6] 6.55%

CC(C)(C)C1COP(=O)(Oc2ccccc2)OC1 (stereo not given)
inactive: [1] 2.35% | [2] 7.55% | [3] -4.5% | [4] -13.8% | [5] 19.4% | [6] 3.6%

COC(=O)C1C(OC(=O)C(Cl)(c2ccccc2)c2ccccc2)CC2CCC1N2C (stereo not given)
inactive: [1] -5.25% | [2] -6.35% | [3] -19.6% | [4] 7.65% | [5] -21.1% | [6] -6.9%

CN1CCC(OC(=O)Oc2ccccc2)(c2ccccc2)CC1
inactive: [1] 1.6% | [2] 9.6% | [3] 3.95% | [4] 33.7% | [5] 48.5% | [6] -6.65%

COC(=O)C1C2CC3c4c(c5ccc(OC)cc5n4[N+](=O)[O-])CCN3CC2CC(OC(=O)c2cc(OC)c(OC)c(OC)c2)C1OC (stereo not given)
inactive: [1] -14% | [2] -50.5% | [3] -34.4% | [4] -17.9% | [5] -22.2% | [6] -3.9%

CCCCCCNC(=O)C(C)Br (stereo not given)
inactive: [1] -7.35% | [2] 4.9% | [3] -0.55% | [4] -12.4% | [5] 9.95% | [6] 1.85%

C(=NC1CCCCC1)c1c[nH]c2ccccc12
inactive: [1] -24.9% | [2] -39.6% | [3] -5.05% | [4] 4.7% | [5] -27.5% | [6] -17.8%

Cc1cc(N(CCCl)CCCl)ccc1C=Nc1ccccc1F
inactive: [1] 8.3% | [2] -5.4% | [3] 3.6% | [4] -40.4% | [5] 6.85% | [6] 0.5%

CCC(C)C(CC)C(=O)NC(N)=O (stereo not given)
inactive: [1] 4.4% | [2] 4.55% | [3] -11.4% | [4] -1.35% | [5] 8.5% | [6] 0.95%

C1CC[N-]CC1.C1CC[N-]CC1.C1CC[N-]CC1.C1CC[N-]CC1.[Cl][Rh][Cl]
inactive: [1] -12.5% | [2] 28.6% | [3] 8.5% | [4] -13.9% | [5] -58% | [6] -18.4%

COc1cc(C2c3cc4c(c(O)c3C[C@H]3COC(=O)[C@@H]23)OCO4)cc(OC)c1O (stereo not given in full)
inactive: [1] -25.7% | [2] -23.1% | [3] -16.8% | [4] 5.8% | [5] 2.85% | [6] -13.6%

c1ccc(CN2CCNCC2)cc1
inactive: [1] -8.35% | [2] -14.4% | [3] 1.9% | [4] -14.1% | [5] 4.9% | [6] -9.7%

CCOP(=O)(OCC)Oc1ccc([N+](=O)[O-])c(CC)c1
inactive: [1] -2.55% | [2] -3.55% | [3] -0.3% | [4] 3.5% | [5] 18.5% | [6] -8.25%

CC(=O)OC1(C(C)=O)CC2(c3ccccc3)OC1(c1ccccc1)c1ccccc12 (stereo not given)
inactive: [1] -0.55% | [2] 12.1% | [3] 9% | [4] 10.2% | [5] -3.9% | [6] 7.25%

C1CN1[PH+](N1CC1)N1CC1.[C-]#[O+].[C-]#[O+].[C-]#[O+].[C-]#[O+].[C-]#[O+].[Cr]
inactive: [1] -5.55% | [2] -4.65% | [3] -0.75% | [4] -11.8% | [5] 2.4% | [6] -17.3%

ClCCn1c(/C=C/c2nc3ccccc3n2CCCl)nc2ccccc21
inactive: [1] 26.1% | [2] 5.8% | [3] 6.1% | [4] -32.1% | [5] -3.65% | [6] 20.6%

CC(C)=CCN1CCC2(C)c3cc(O)ccc3CCC2C1 (stereo not given)
inactive: [1] -9.9% | [2] -8.8% | [3] -0.8% | [4] -31.2% | [5] -6.5% | [6] -2.1%

O=C(O)C(=O)Cc1ccc2c(c1)OCO2
inactive: [1] -3.8% | [2] -19.3% | [3] -28.6% | [4] -32.9% | [5] -20.2% | [6] 0.5%

OCCBr
inactive: [1] -2.95% | [2] -7.7% | [3] -4.65% | [4] -1.05% | [5] -0.7% | [6] -17.9%
